Hits are enriched below; roughly 11% of the tested compounds scored in any of these assays.
NS1 inh – influenza NS1 inhibition | Potency, µM (titrated, usually from 46.1 µM), for inactives: at the highest dose activity, positive = more growth | 270,000 compounds, 0.4% hits | AID 2326; calls by dose curve; note: actives are rising curves; nearly all actives have a fitted effect of over 50% in size
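Recovery from NS1-induced slow growth read by OD600 in budding yeast switched to galactose assay medium (pH 6.0, -URA) at 1:100 dilution. Compound 23 nl per well; the matching strain lacking NS1 serves as control.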
Vaccinia Venus – inhibitors of vaccinia virus (Venus reporter) | Vaccinia virus Venus reporter expression, fluorescence | Potency, µM (top dose mostly 36.5 µM), for inactives: at the highest dose activity change, negative = inhibition, most hits filed as inhibitors | 330,000 compounds, 0.46% hits; calls by dose curve; tested in A549 cells; note: % is set by controls: 0 for no effect and ±100 for the full control effect; nearly all actives have a fitted effect of over 30% in size
Pf growth 96h – inhibits malaria parasite growth, 96 h | P. falciparum luciferase reporter growth, 96 h | Potency, µM (titrated, usually from 28.7 µM), without a hit: top-dose activity change, negative = inhibition, actives largely listed as inhibitors | 320,000 compounds, 6.9% hits; note: % is set by controls: 0 for no effect and ±100 for the full control effect
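Erythrocytes infected with luciferase-expressing P. falciparum were dispensed at 2% hematocrit and 0.05% parasitemia (final), then incubated with compounds 96 hours at 37 C in 5% CO2. Luminescence after detection reagent addition reported growth.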
Pf growth 48h – P. falciparum growth inhibition at 48 hours (one generation); Potency, µM (top dose mostly 28.7 µM), without a hit: at the highest dose activity change, negative = inhibition, hits mostly inhibitors; AID 504832; P. falciparum luciferase growth in erythrocytes, 48 h; 310,000 compounds, 5.9% hits; note: % is set by controls: 0 for no effect and ±100 for the full control effect
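Parasite viability was followed by luminescence of a genomically integrated firefly luciferase. Cultures held 0.1% parasitemia at 2% hematocrit (final), incubated under 5% CO2 at 37 C.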
Vaccinia mCherry – vaccinia inhibition (mCherry reporter); Potency, µM (series often up to 36.5 µM), for inactives: top-dose activity change, negative = inhibition, usual class: inhibitors; 310,000 compounds, 0.63% hits; AID 720579; Vaccinia virus mCherry reporter infection, fluorescence; calls by dose curve; tested in A549 cells; note: % is set by controls: 0 for no effect and ±100 for the full control effect; nearly all actives have a fitted effect of over 35% in size
HCV inhibitor – HCV inhibition; Huh7.5.1 HCVcc-Cre infection, luciferase reporter, 44 h; Potency, µM (series often up to 41.8 µM), for inactives: at the top dose activity change, negative = inhibition, usual class: inhibitors; 340,000 compounds, 3.4% hits; note: % is set by controls: 0 for no effect and ±100 for the full control effect
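1,000 cells/well; 4 h culture; + compound; + HCVcc-Cre (~0.5 moi); 44 h; luciferase substrate, RT 15 min; read 15 sec.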
* marks the source's active call; other numbers are inactive results; i = inactive; ? = inconclusive; / = not tested or not shown; [ ] = remark or other dose. Unless noted, calls come from the whole dose curve; as a rule, active = well fitted inhibition curve with a large enough effect; inconclusive = small, poorly fitted or top-dose-only effect, or another doubt; inactive = no such curve, though single readings can be large or run the other way. Potency is the fitted concentration of half-maximal effect.

SMILES	NS1 inh	Vaccinia Venus	Pf growth 96h	Pf growth 48h	Vaccinia mCherry	HCV inhibitor
CCOC(=O)c1[nH]c2cc(OC)c(OC)cc2c1NC(=O)CN1CCN(c2ccc(OC)cc2)C(C)C1 (configuration not stated)	-46.7%	/	/	9.28µM*	/	?
COC(=O)c1ccc(NC(=S)NCCc2cccc(C)c2)cc1	-10.9%	/	?	?	/	22.4µM*
COc1ccc(/C=C(/NC(=O)c2ccccc2Cl)C(=O)O)cc1	0.4%	/	24.0%	4.9%	/	11.4%
Cc1cc(C)cc(C(=O)Nc2cc(C(F)(F)F)ccc2N2CCN(c3ccccc3)CC2)c1	/	5.8%	/	/	-4.9%	/
COc1ccc([C@@H]2[C@@H]3C(=O)N(C(C)(C)C)C(=O)[C@@H]3[C@]3(CC(C)C)C(=O)N(c4ccc(C(F)(F)F)cc4)C(=O)N23)cc1	6.6%	-20.5%	3.7µM*	11.7µM*	i	14.9%
COc1ccc(S(=O)(=O)Nc2ccc(S(=O)(=O)N3CCCCC3)cc2)cc1	-5.4%	-10.3%	30.2%	16.2%	-18.1%	-5.7%
Cc1ccc(NC(=O)CCCc2nnc3n(C)c(=O)c4sccc4n23)cc1C	/	-0.1%	/	/	-12.8%	/
CCCc1cc(=O)n2[nH]c(C)c(-c3ccccc3OC)c2n1	/	-10.0%	/	/	i	/
COc1cccc(N2CCN(C(=O)C3CCCN(c4ncnc5c4nc4n5CCCCC4)C3)CC2)c1 (configuration not stated)	-24.5%	/	10.4µM*	?	/	?
Cc1ccc(NNC(=O)C(O)(c2cccc(C(F)(F)F)c2)c2cccc(C(F)(F)F)c2)cc1	-24.4%	?	?	13.1µM*	?	?
COc1ccc(C(=O)O/N=C(\N)Cc2ccc(Cl)c(Cl)c2)cc1OC	-24.2%	?	17.1%	4.15µM*	?	22.4µM*
Cc1cccc(N/C=C/C(=O)c2cccs2)c1C	-9.6%	-8.7%	4.65µM*	167.7%	-21.8%	?
CC1CCN(c2c(NCC3CCC(C(=O)NCCc4ccc(Cl)cc4)CC3)c(=O)c2=O)CC1 (configuration not stated)	9.7%	-25.6%	?	?	i	?
Cn1nc(C(F)(F)F)c(-c2ccc(F)cc2)c1NC(=O)Nc1ccc(F)cc1	2.5%	0.6%	0.465µM*	0.828µM*	-3.4%	?
Cc1ccc(NC(=O)CN2CCCC2c2cccs2)cc1S(=O)(=O)N1CCCCC1 (configuration not stated)	/	/	?	9.28µM*	/	7.94µM*
CCCCOc1ccc(-c2c(C#N)c(N)nc(SCC(N)=O)c2C#N)cc1	?	?	?	?	/	5.01µM*
C=CC(=O)N1C/C(=C/c2ccc(Cl)cc2)C(=O)/C(=C\c2ccc(Cl)cc2)C1	/	5.62µM*	/	/	2.82µM*	4.47µM*
CCCCn1nc(C(=O)N[C@@H](CCSC)c2nc3ccccc3[nH]2)c2ccccc2c1=O	-0.8%	41.9%	11.7µM*	?	/	?
O=C(COC(=O)c1ccc(S(=O)(=O)NCc2ccco2)cc1)NCc1ccccc1	/	6.9%	/	/	i	8.3%
C[n+]1cccc2ccc3c(c21)OC(N)=C(C#N)C3c1ccccc1 (configuration not stated)	2.1%	-16.3%	7.38µM*	3.7µM*	i	1.6%
CCCCN(C)CCNC(=O)c1cc2c(-c3ccccc3F)nn(C)c2s1	0.5%	-15.5%	-6.0%	?	-16.1%	?
CCOC(=O)C1=C(C)N=c2s/c(=C/c3cccc(OCC(=O)O)c3)c(=O)n2C1c1ccc(F)cc1 (configuration not stated)	11.7%	/	0.0%	?	/	/
COc1ccc(N2CCN(C(=O)CCCCCn3c(=S)[nH]c4cc5c(cc4c3=O)OCO5)CC2)cc1	9.6%	/	?	?	/	1.7%
CN1c2ccc([N+](=O)[O-])cc2CC2(C(=O)NC(=O)NC2=O)C1c1ccccc1 (configuration not stated)	23.4%	-11.4%	?	?	-2.2%	13.9%
COc1ccc(-c2oc3ccccc3c2C#CC(C)(C)O)cc1	/	-29.2%	1.85µM*	?	?	7.94µM*
C/C(=N\NC(=O)c1ccco1)c1cccc2ccccc12	-6.0%	-7.5%	-20.9%	9.28µM*	13.8%	?
Cn1ncc(C#N)c1NC(=O)c1nn2cccnc2c1Cl	14.9%	-16.9%	4.65µM*	5.1%	-12.7%[1.46 µM]	15.9%
